Vaccinia mCherry: inhibitors of vaccinia virus infection (mCherry reporter signal). Vaccinia virus mCherry reporter infection, fluorescence. Potency, µM (doses to about 36.5 µM), most hits filed as inhibitors. hit rate 0.63% among 310,000. AID 720579; calls by dose curve; tested in A549 cells; note: nearly all actives have a fitted effect of over 35% in size
FMDV antiviral: antivirals against foot and mouth disease virus; hit rate 1.2% among 410,000; FMDV antiviral cell-based qHTS; AID 1159524; Potency, µM (doses to about 57.9 µM), usual class: inhibitors; calls by dose curve; tested in HEK293T cells; note: read-out not given here; nearly all actives have a fitted effect of over 45% in size
Marburg entry inh: blocks Marburg virus binding to or entry into cells; Marburg virus pseudotyped entry inhibition, cell reporter; Potency, µM (doses to about 37.8 µM), most hits filed as inhibitors; hit rate 1.8% among 300,000; calls by dose curve; tested in HEK293 cells
LASV entry inh: Lassa virus entry inhibition. Lassa virus pseudotype entry inhibition, cell reporter. Potency, µM (series often up to 37.9 µM), hits mostly inhibitors. hit rate 1.2% among 300,000. AID 540256; calls by dose curve; tested in HEK293 cells; note: nearly all actives have a fitted effect of over 50% in size
VACV Venus inh: vaccinia inhibition (Venus reporter). Vaccinia virus Venus reporter expression, fluorescence. Potency, µM (highest dose often 36.5 µM), actives largely listed as inhibitors. hit rate 0.46% among 330,000. AID 720580; calls by dose curve; tested in A549 cells; note: nearly all actives have a fitted effect of over 30% in size
Each line names hits and unclear results; the compound was inactive in the other large screens. Hits are enriched below; roughly 3.2% of the tested compounds scored in any of these assays.

N/C(Cc1ccc(Cl)cc1)=N\OC(=O)c1cccc2ccccc12	FMDV antiviral inconclusive, Marburg entry inh inconclusive, LASV entry inh 11.6µM
c1ccc(-c2cn3nc(-c4ccccc4)cnc3n2)cc1	LASV entry inh inconclusive
Cc1cc(-c2ccccc2)nc(N2CCN(c3ccccn3)CC2)n1	Marburg entry inh 9.2µM, LASV entry inh 4.6µM (no result: FMDV antiviral)
CCC(Sc1nnc(-c2ccc(C)c(Cl)c2)n1CC)C(=O)Nc1nccs1 (configuration not stated)	FMDV antiviral 22.4µM, Marburg entry inh inconclusive, LASV entry inh inconclusive (no result: Vaccinia mCherry, VACV Venus inh)
O=C(Oc1c(CN2CCOCC2)cc(Cl)c2cccnc12)c1ccc(F)cc1	Marburg entry inh 10.3µM, LASV entry inh inconclusive (no result: Vaccinia mCherry, VACV Venus inh)
COc1cc(C(=O)Oc2c(CN3CCOCC3)cc(Cl)c3cccnc23)cc(OC)c1OC	Vaccinia mCherry inconclusive, FMDV antiviral inconclusive, VACV Venus inh inconclusive (no result: LASV entry inh)
OCC1OC(n2cnc3c(=S)nc[nH]c32)CC1O (configuration not stated)	none
COC(=O)CC=C1c2ccccc2[C@@H](NC(=O)OC)[C@@H]1C	none (no result: Vaccinia mCherry, FMDV antiviral, LASV entry inh, VACV Venus inh)
O=C(COc1nsnc1N1CCOCC1)N/N=C/c1ccccc1O	Vaccinia mCherry 22.4µM, Marburg entry inh inconclusive, LASV entry inh inconclusive, VACV Venus inh inconclusive
CCCOC(=O)Nc1nc(-c2ccc(C)cc2)c(C)s1	LASV entry inh 11µM
CCN(C(=O)COC(=O)c1ccc(-n2c(C)ccc2C)cc1)c1c(N)n(Cc2ccccc2)c(=O)[nH]c1=O	none
CC1=NOC(=O)/C1=C/c1ccc(O)cc1	none
COc1ccccc1N(CC(=O)N1CCCCCC1)S(=O)(=O)c1ccc(C)cc1	Marburg entry inh inconclusive
Cc1ccc2nc(-c3ccc(NC(=O)Cc4cccs4)cc3)[nH]c2c1	Vaccinia mCherry inconclusive, LASV entry inh inconclusive, VACV Venus inh 12.6µM (no result: FMDV antiviral)
COc1cccc(OC)c1OCCOc1ccc(C(=O)c2ccccc2)cc1	FMDV antiviral 31.6µM, Marburg entry inh inconclusive, LASV entry inh inconclusive
C[C@H]1COC2=C1C(=O)C(=O)c1c2ccc2c1CCCC2(C)C	Vaccinia mCherry 11µM, VACV Venus inh 11µM (no result: Marburg entry inh, LASV entry inh)
O=[N+]([O-])c1ccc(Sc2ncccn2)c([N+](=O)[O-])c1	Vaccinia mCherry inconclusive, FMDV antiviral 14µM, Marburg entry inh inconclusive, LASV entry inh inconclusive, VACV Venus inh inconclusive
Cc1ccn2c(=O)nc(SCC(=O)Nc3ccc4c(c3)OCCO4)nc2c1	Marburg entry inh inconclusive
CC(=NNC(=S)N1CCN(C2CCCCCC2)CC1)c1ccccn1	Vaccinia mCherry inconclusive, FMDV antiviral inconclusive, Marburg entry inh inconclusive, LASV entry inh 0.282µM, VACV Venus inh inconclusive
CCOC(=O)c1nn(-c2ccc(Br)cc2)cc1C(=O)c1cccc2ccccc12	Marburg entry inh 5.8µM, LASV entry inh inconclusive (no result: Vaccinia mCherry, VACV Venus inh)
Cc1ccc(NC(=O)C(=Cc2ccc(C(=O)O)cc2)C(=O)Nc2ccc(C)cc2C)c(C)c1	FMDV antiviral 11.2µM (no result: Vaccinia mCherry, Marburg entry inh, LASV entry inh, VACV Venus inh)
CSc1oc(-c2ccc(F)cc2)nc1S(=O)(=O)c1ccc(F)cc1	none (no result: Marburg entry inh, LASV entry inh)
Fc1ccc(/C=C2\CCCC3=C2Nc2ncnn2C3c2ccc(F)cc2)cc1 (configuration not stated)	Vaccinia mCherry inconclusive, FMDV antiviral inconclusive, Marburg entry inh inconclusive, LASV entry inh inconclusive, VACV Venus inh 17.8µM
O=C(CSc1n[nH]c(-c2ccccn2)n1)Nc1ccc(F)cc1	Vaccinia mCherry 14µM, Marburg entry inh inconclusive, LASV entry inh 10µM, VACV Venus inh inconclusive
CCCNC(=O)OCCC12CC3CC(CC(C3)C1)C2	Marburg entry inh inconclusive, LASV entry inh inconclusive
O=C(CSc1n[nH]c(-c2ccncc2)n1)Nc1ccc(F)cc1	none
COc1cc(/C=C/C(=O)c2ccc(O)cc2)ccc1OCC#N	Vaccinia mCherry 13µM, FMDV antiviral 28µM, Marburg entry inh inconclusive, LASV entry inh 1.6µM, VACV Venus inh 13µM
Cc1ccc2cc(C(c3nnnn3C3CCCC3)N(Cc3ccccc3)Cc3ccco3)c(=O)[nH]c2c1 (configuration not stated)	Marburg entry inh inconclusive, LASV entry inh inconclusive (no result: FMDV antiviral)
Cc1ccc(CN(C(=O)COc2cccc([N+](=O)[O-])c2)c2ccccn2)cc1	Marburg entry inh inconclusive
C/C(CC(=O)Nc1ccccn1)=N\NC(=O)c1ccc2ccccc2c1	none
CC(C)S(=O)(=O)c1oc(-c2ccc(F)cc2)nc1S(=O)(=O)c1ccccc1	FMDV antiviral 15.8µM, Marburg entry inh inconclusive, LASV entry inh inconclusive
CCOC(=O)c1c(C)[nH]c(C(=O)N/N=C\c2ccccc2O)c1C	Vaccinia mCherry inconclusive, Marburg entry inh inconclusive, LASV entry inh 8.9µM, VACV Venus inh inconclusive
c1ccc(-c2cn3nc4c(nc3n2)CCCC4)cc1	FMDV antiviral 5.62µM, Marburg entry inh 1µM, LASV entry inh 1.12µM
COc1cccc2c1C(=O)/C(=C\c1ccc(N(C)C)cc1)C2	none (no result: FMDV antiviral, Marburg entry inh, LASV entry inh)
CC1C=CC(C)C(C(=O)c2ccccc2)C1C(=O)c1ccccc1 (configuration not stated)	none (no result: Marburg entry inh, LASV entry inh)
[O-]C(=C(C(=S)Nc1cccc2ccccc12)[n+]1ccccc1)c1ccc2c(c1)OCCO2	Vaccinia mCherry inconclusive
COc1ccccc1NC(=O)CN1CCCN(S(=O)(=O)c2ccc(Br)cc2)CC1	FMDV antiviral inconclusive
Cc1ccc(F)c(S(=O)(=O)NC(=O)C2(C)CCN2C(=O)Cc2ccc(-c3ccccc3)cc2)c1 (configuration not stated)	none (no result: Marburg entry inh, LASV entry inh)
Oc1cccc(/C=N/Nc2cc(N3CCOCC3)nc(N3CCOCC3)n2)c1	Vaccinia mCherry inconclusive, Marburg entry inh 2.59µM, LASV entry inh inconclusive, VACV Venus inh inconclusive
CCn1cc(C(=O)NC(C)CCc2ccccc2)c(=O)c2cc(S(=O)(=O)N(C)C)ccc21 (configuration not stated)	Marburg entry inh inconclusive, LASV entry inh 6.31µM
O=C(c1sc2cc(Cl)ccc2c1Cl)N1CCN(CCc2ccccn2)CC1	none (no result: Vaccinia mCherry, Marburg entry inh, LASV entry inh, VACV Venus inh)
CCCCn1c(O)c(C(CC)=Nc2ccc3c(c2)CCC3)c(=O)[nH]c1=O	LASV entry inh 1.3µM (no result: Vaccinia mCherry, VACV Venus inh)
COc1cc2nc(N3CCCC(O)C3)c(CNCc3ccccc3C(F)(F)F)cc2c(OC)c1OC (configuration not stated)	none (no result: Marburg entry inh, LASV entry inh)
CC(=O)Nc1ccc(NC(=O)c2cc(-c3cc(C)cc(C)c3O)n[nH]2)cc1	none (no result: Vaccinia mCherry, Marburg entry inh, LASV entry inh, VACV Venus inh)
C=C1C(=O)[C@@]23C[C@H]4[C@@H]5[C@@]6(C)CCC[C@@]57[C@@H]2[C@@H](O)[C@@H]1C[C@H]3[C@H]7N4C6	Vaccinia mCherry inconclusive, FMDV antiviral 25µM, VACV Venus inh inconclusive (no result: Marburg entry inh, LASV entry inh)
COc1ccc(Nc2nc(NCCO)nc(N3CCCC3)n2)cc1	none (no result: Vaccinia mCherry, Marburg entry inh, LASV entry inh, VACV Venus inh)
O=C(NCc1cccnc1)/C(=C/c1ccc(-c2ccc(Cl)cc2)o1)S(=O)(=O)c1ccccc1	FMDV antiviral 3.55µM, Marburg entry inh inconclusive, LASV entry inh 18.3µM (no result: Vaccinia mCherry, VACV Venus inh)
Cc1ccc(S(=O)(=O)N(Cc2ccccc2)c2ccccc2C(=O)N2CCCCC2)cc1	Vaccinia mCherry inconclusive, Marburg entry inh 10µM, LASV entry inh inconclusive
COc1ccc(S(=O)(=O)NCC(=O)NCc2cc(=O)n(C)c(=O)n2C)cc1	Marburg entry inh inconclusive, LASV entry inh inconclusive
Cc1cc(C(=O)Nc2cccc(C(=O)O)c2)oc1C	FMDV antiviral inconclusive, Marburg entry inh inconclusive, LASV entry inh 3.5µM
COc1ccc(OCC(O)Cn2c(=N)n(Cc3ccccc3)c3ccccc32)cc1 (configuration not stated)	FMDV antiviral inconclusive, Marburg entry inh 4.1µM, LASV entry inh inconclusive (no result: Vaccinia mCherry, VACV Venus inh)
CCN(CC)c1ccc(-c2nnc(SCC(=O)NCc3ccco3)n2C)cc1	none (no result: FMDV antiviral, Marburg entry inh, LASV entry inh)

High-throughput results (PubChem BioAssay)
